# Screening data (PubChem BioAssay)
# JMJD2C inh: human JMJD2C demethylase inhibition; GST-JMJD2C(1-420) H3K9me3 demethylation, DELFIA europium; 330,000 compounds, 0.069% hits; inhibition, % at 2.35 µM; AID 2099;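 active = more than half of a compound's replicate wells show inhibition beyond 50%, single wells judged on their own value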;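 note: signal counts dimethyl H3K9 product captured on neutravidin plate; 0% = median of DMSO wells and 100% = 0.3 times that DMSO median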
# Target sequence (Q9H3R0 1-420 limits assumed): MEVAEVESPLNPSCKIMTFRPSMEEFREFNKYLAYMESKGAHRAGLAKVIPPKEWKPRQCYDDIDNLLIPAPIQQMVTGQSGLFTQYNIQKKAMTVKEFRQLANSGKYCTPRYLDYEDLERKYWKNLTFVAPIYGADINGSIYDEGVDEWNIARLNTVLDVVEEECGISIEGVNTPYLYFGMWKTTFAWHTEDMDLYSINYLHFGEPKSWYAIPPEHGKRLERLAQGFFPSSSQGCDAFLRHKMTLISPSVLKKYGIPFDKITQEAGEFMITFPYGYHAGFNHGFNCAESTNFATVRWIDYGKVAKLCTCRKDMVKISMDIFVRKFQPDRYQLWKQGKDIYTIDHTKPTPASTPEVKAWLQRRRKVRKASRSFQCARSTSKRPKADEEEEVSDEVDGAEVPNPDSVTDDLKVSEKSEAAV
# Granule exo inh: blocks lytic granule exocytosis; TALL-104 LAMP-1 surface exposure, flow cytometry; cells stimulated with thapsigargin and PMA; inhibition, % at 10 µM; 360,000 compounds, 0.66% hits; AID 651702;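 active = inhibition above about 55%, limit read from the data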
# beta cell repl: induces beta-cell replication in MIN6 cells; proliferation, % at 10 µM; 330,000 compounds, 0.29% hits; MIN6 cells proliferation, ATPlite luminescence, 48 h; cells starved in 0.2% serum; 100% = growth in 10% serum;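 active = compounds whose signal lies at least 3.5 SD above the mean of all wells on their plate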;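 note: 0% = DMSO-treated cells in low-serum medium and 100% = 10% serum control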
# ALR H2O2 inh: blocks human ALR sulfhydryl oxidase activity | purified ALR, DTT oxidation, H2O2 HRP-luminol luminescence | inhibition, % (concentration not given with the values) | 290,000 compounds, 3.8% hits | AID 485317;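 active = mean replicate inhibition above about 79%, with every replicate also reaching it, limit read from the data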
# Target sequence (P55789 whole entry, looked up): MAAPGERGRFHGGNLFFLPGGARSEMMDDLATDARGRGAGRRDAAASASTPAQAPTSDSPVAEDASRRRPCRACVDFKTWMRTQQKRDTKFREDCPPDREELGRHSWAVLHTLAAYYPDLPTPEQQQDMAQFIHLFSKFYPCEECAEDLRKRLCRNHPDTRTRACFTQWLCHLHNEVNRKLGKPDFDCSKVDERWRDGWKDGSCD
# SMARCA2 activ: SMARCA2 function activation, primary screen | 370,000 compounds, 1% hits | MG213 cells, MMTV-luciferase reporter, dexamethasone, overnight | activation, % at 9.1 µM; in the data active = activation above about 7.8%;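 note: 0% = vehicle wells and 100% = reference activator wells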
# PfM18AAP inh: PfM18AAP enzyme inhibition; recombinant PfM18AAP, H-Glu-NHMec fluorogenic cleavage; 290,000 compounds, 1.2% hits; AID 1822; inhibition, % at 7.35 µM;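 active = inhibition above the campaign mean inhibition over all tested compounds plus 3 SD, cut at about 28% in these data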;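 note: 0% = plate median of test compound wells and 100% = 2 mM ZnCl2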
# SMARCA2 conf: confirmation of SMARCA2 (BRM) function activators; activation, % at 9.1 µM; AID 652260; MG213 cells, MMTV-luciferase with dexamethasone, luminescence, overnight; MG213 cells expressing E1A, Rb sequestered; DMSO wells 0%, reference activator 100%; 3,500 compounds, 30% hits; shares compounds with SMARCA2 activ;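 active = activation above its plate's cutoff, the mean activation of tested wells plus 3 SD, cut at about 7.9% in these data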
# VP16 Luc act: GAL4-VP16 reporter activation counter-screen | activation, % at 9.1 µM | 3,500 compounds, 41% hits | HEK293 GAL4-VP16 pG5luc reporter, luciferase luminescence; scaled: DMSO wells 0%, SAHA wells 100% | AID 686939 | shares compounds with SMARCA2 activ;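 active = activation above the solvent-only control well mean plus 3 SD, averaged across control plates, cut at about 5.2% in these data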
# The depositor's hits bear a star; x = not tested or not shown. Hits are enriched below; roughly 5.4% of the tested compounds scored in any of these assays.
SMILES,JMJD2C inh,Granule exo inh,beta cell repl,ALR H2O2 inh,SMARCA2 activ,PfM18AAP inh,SMARCA2 conf,VP16 Luc act
O=C1CC(c2cc(-c3ccccc3)no2)C1,10,10,0,x,9.7*,3,3,7.5*
CC(C)[C@H](N)C(=O)N[C@H]1CCC2C3CC=C4C[C@@H](O)CC[C@]4(C)C3CC[C@@]21C (stereo partly specified),x,31,x,x,19*,x,44*,2
Cc1cccc(-c2nnc(SCC(=O)c3ccc(F)cc3)n2C)c1,x,x,x,x,7,x,x,x
CCOC(=O)C1CN(S(C)(=O)=O)c2cc(CC(=O)OC)ccc2O1 (stereo unspecified),26,0,-3,-2,8.2*,3,-1,1
Cc1ccc(S(=O)(=O)N2CCC(=O)N([C@H](COCc3ccc(Cl)cc3)C(C)C)CC2)cc1,x,20,x,x,-3,x,x,x
O=C(Nc1ccccc1)OC[C@@H]1CSCCS(=O)(=O)N1,x,x,x,x,0,x,x,x
CN(C)c1ccc(Cn2c(=O)n(Cc3ccc(C(=O)NCC4COC4)cc3)c(=O)c3ccccc32)cc1,x,x,x,x,-2,x,x,x
CC(=O)NCCCC(=O)NC(CCC(=O)OCc1ccccc1)C(=O)OCc1ccccc1 (stereo unspecified),-7,-2,-2,3,8.0*,0,-3,1
COc1ccc2c(c1)[C@@]1(OCCC=C[C@H]1C)C(=O)N2CC1CC1,x,x,x,x,-3,x,x,x
O=C(N/N=C1\CCc2ccccc21)c1ccccc1O,5,-6,-6,x,10.0*,16,5,7.4*
COc1ccc(Nc2nc(C)c(C(C)=O)s2)cc1,x,1,x,x,8.2*,x,2,10*
CC(C)Cc1nc2n[nH]c(N)c2c2c1CCCC2,0,5,2,2,0,6,x,x
CN(C)CCNc1cccc2sc3ccc(O)cc3c(=O)c12,x,50,x,x,16*,x,31*,8.4*
O=[N+]([O-])c1cccc(-c2ccc(/C=N/Nc3nc(N4CCCCC4)nc(N4CCCCC4)n3)o2)c1,-16,-1,-1,10,8.9*,-5,-5,0
COc1ccccc1Nc1nc(-c2cccs2)cs1,2,0,-5,-3,8.4*,20,5,7.4*
COCCNC(=O)C1CCCN(C(=O)Cc2ccc(F)cc2)CC1 (stereo unspecified),x,21,x,x,4,x,x,x
Cc1ccc(C(=O)Cn2cncn2)cc1,8,-6,5,-1,10*,2,-2,0
Cc1ccnc(NC(=S)NC(=O)/C=C/c2ccco2)c1,0,4,-1,5,8.0*,13,11*,8.9*
CCCS(=O)(=O)NC(=O)C1(C)CCN(C(=O)c2ccc3ccccc3n2)C1 (stereo unspecified),x,4,x,x,x,x,x,x
O=c1c2cccc3c2c(nn1CN1CCOCC1)-c1ccccc1-3,14,3,4,x,x,-2,x,x
N#Cc1ccc2sn(-c3ccccc3)c(=O)c2c1,x,52,x,x,12*,x,7.9*,11*
ClCc1nnc(-c2cc3c(s2)CCCC3)o1,-1,-3,x,x,11*,3,-4,1
CCCCN(C(=O)CCC(=O)Nc1cc(C)on1)C(C(=O)NC(C)(C)C)c1ccccc1Cl (stereo unspecified),-11,14,-1,-5,1,2,x,x
CC(=O)c1sc(NC(=O)c2ccc(C(C)(C)C)cc2)nc1C,-4,0,-2,-17,8.2*,4,8.0*,18*
Nc1c(-c2ccc(C(F)(F)F)cc2)nc2ncccn12,x,-9,x,x,3,x,x,x
SMILES,JMJD2C inh,Granule exo inh,beta cell repl,ALR H2O2 inh,SMARCA2 activ,PfM18AAP inh,SMARCA2 conf,VP16 Luc act
COc1ccc2c(c1)CC/C(=C/c1ccco1)C2=O,1,10,0,10,20*,-2,4,12*
COc1ccc(-c2oc3c(c2C(=O)OCCO)C(OCCCO)CCC3)cc1 (stereo unspecified),x,-3,x,x,-3,x,x,x
Cc1ccn2cc(-c3cccc(NC(=O)c4cccs4)c3)nc2c1,-4,-1,-4,14,3,0,x,x
O=C(Cc1cn(Cc2ccccc2)c2ccccc12)Nc1ccc(Nc2cccnc2)cc1,x,x,x,x,-4,x,x,x
CCCCCCCCCc1conc1C(=O)/C=C/c1oc2c(c1C)CCC(C)C2 (stereo unspecified),x,3,x,x,9.0*,x,-7,0
COc1ccccc1C(O)c1ncc(-c2ccccc2C)[nH]1 (stereo unspecified),x,-1,x,x,-4,x,x,x
COc1c([N+](=O)[O-])c(=O)n(-c2ccccc2)c2ccccc12,-6,-2,0,6,-2,-9,x,x
O=S1(=O)C[C@H](N2CCN(CCO)CC2)[C@@H](COCc2ccccc2)N1,x,0,x,x,8.1*,x,-4,3
Cc1cccn2cc(-c3cccc(NC(=O)c4cccs4)c3)nc12,-2,-2,-1,20,9.4*,0,6,2
Nc1ccc2cc3ccc(N)cc3nc2c1,x,x,x,x,43*,x,-11,-2
O=C(NCc1ccccc1)[C@@H]1CCCN1C(=O)[C@H]1CCCN1C(=O)c1cccc(F)c1,x,x,x,x,-4,x,x,x
NC(c1csc(NC(=O)Nc2ccc(OC(F)(F)F)cc2)n1)C1CCCCC1 (stereo unspecified),x,13,x,x,-2,x,x,x
N#CCOc1ccccc1CNC[C@H]1O[C@@H](n2cnc(C(N)=O)n2)[C@H](O)[C@@H]1O,x,1,x,x,-5,x,x,x
COc1ccc(Nc2nc(-c3cccs3)cs2)cc1,9,x,-5,-15,2,16,x,x
CCc1nc(C)cc2c1sc1ccccc12,-3,-5,1,-14,10.0*,4,11*,1
CCOC(=O)C1CCN(c2cc3c(cc2NC(=O)c2ccccc2F)n(C)c(=O)n3C)CC1,5,2,0,7,-6,-11,x,x
CCN(CC)CCn1c2ccccc2c2nc3ccccc3nc21,-6,1,1,-25,34*,-3,111*,-1
O=C(Cn1cc(/C=C\[N+](=O)[O-])c2ccccc21)Nc1ccccc1,-8,0,-6,-8,17*,2,10.0*,1
CCN(CC)CCn1nc2c3c(cccc3c1=O)-c1ccccc1-2,1,3,-6,-9,35*,-2,72*,4
Cc1nc2ccccn2c1C(=O)/C=C/c1ccc(F)cc1,7,0,-3,64,3,-4,x,x
COc1ccc(/C=C/C(=O)c2c(C)nc3ccccn23)cc1,-3,0,2,5,9.7*,-2,6,10*
